Among the test systems are NCI-H23 lung; NCI-H226 lung; NCI-H322M lung; HOP-62 NSCLC; NCI-H460 lung; HOP-92 NSCLC; NCI-H522 lung; A549/ATCC NSCLC; 786-0 renal; COLO 205 colon; DU-145 prostate; K-562 leukemia; MALME-3M melanoma; MDA-MB-231 breast; RXF 393 renal; SF-268 CNS; SF-295 CNS; SF-539 CNS; UACC-257 melanoma; M14 melanoma.
Holding throughout (experiment): NCI-60 one-dose screen, 48 h (100 = growth as untreated, 0 = no growth, -100 = all killed)
What all share (conditions): 10 µM

This is part of a sample that, as a whole, favours compounds with a hit. Of some 83,000 tested, about 20% had one in any assay.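 Activity criterion: percent growth below 10, measured after cells in 96-well plates were exposed to a single compound concentration for 48 hours.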 Unmarked numbers belong to inactive results. Calls of active or inactive are those of the source.

For `O=C1CC[C@@H](C(=O)N[C@H]2CSSC[C@@H](C(=O)N/C=C/c3ccc(O)cc3)NC(=O)[C@H](Cc3ccccc3)NC(=O)[C@@H]3CCCN3C(=O)[C@@H]3CCCN3C2=O)N1`, the growth in the experiment on NCI-H23 lung is 96.5%; in the experiment with NCI-H226 lung, 93.5%; in the experiment on NCI-H322M lung, 108%; in the experiment on HOP-62 NSCLC, 78.2%; in the experiment on NCI-H460 lung, 102%; in the experiment on HOP-92 NSCLC, 99.2%. For the same molecule, the growth in the experiment on NCI-H522 lung was 87.4%; in the experiment on A549/ATCC NSCLC, 85.2%; in the experiment on 786-0 renal it was 118%; in the experiment on COLO 205 colon, 102%; with DU-145 prostate, 106%; with K-562 leukemia, 93.9%. Further, the growth is 115% with MALME-3M melanoma; 98.9% in the experiment on MDA-MB-231 breast; 96.9% in the experiment with RXF 393 renal; 107% with SF-268 CNS; 99.5% in the experiment with SF-295 CNS; 96.6% with SF-539 CNS. The growth in the experiment with UACC-257 melanoma is 95.4%.

For the molecule `O=C(O)c1ccc(CNc2ccc(C(=O)CCl)cc2)cc1`, the growth was 116% in the experiment with NCI-H23 lung; 97.2% with NCI-H226 lung; 102% with NCI-H322M lung; 98.5% with HOP-62 NSCLC; 103% with NCI-H460 lung; 77.4% in the experiment with HOP-92 NSCLC. Moreover, the growth with NCI-H522 lung is -41.9% (active); in the experiment on A549/ATCC NSCLC it was 94.9%; with 786-0 renal, 109%; in the experiment on COLO 205 colon, 97.3%; in the experiment with DU-145 prostate, 101%; in the experiment with K-562 leukemia it was 92.1%. Besides, the growth with MALME-3M melanoma was 111%; with MDA-MB-231 breast, 104%; in the experiment with RXF 393 renal, 78.4%; in the experiment with SF-268 CNS, 109%; in the experiment with SF-295 CNS it was 86.1%; with SF-539 CNS it was 102%. Further, the growth in the experiment with UACC-257 melanoma was 75%; with M14 melanoma, 105%.

For the molecule `O=C(CCCC(=O)N/N=C/c1cc(Cl)ccc1O)N/N=C\c1cc(Cl)ccc1O`, the growth is 38.4% in the experiment on NCI-H23 lung; 40.7% in the experiment with NCI-H226 lung; 23.7% in the experiment on NCI-H322M lung; 24.1% in the experiment with HOP-62 NSCLC; 10.2% in the experiment on NCI-H460 lung; 24.4% in the experiment with HOP-92 NSCLC. Moreover, the growth with NCI-H522 lung was 18.3%; in the experiment with A549/ATCC NSCLC it was 29.5%; in the experiment with 786-0 renal it was 24.8%; with COLO 205 colon, 16.3%; in the experiment on DU-145 prostate, 42.9%; with K-562 leukemia, 13.9%. Further, the growth with MALME-3M melanoma is 31.2%; in the experiment with MDA-MB-231 breast it was 37.5%; in the experiment with RXF 393 renal, 39.2%; in the experiment on SF-268 CNS, 26.4%; with SF-295 CNS it was -5.9% (active); in the experiment with SF-539 CNS, 14.1%. In addition, the growth in the experiment on UACC-257 melanoma is -1.55% (active).

`c1ccc(CC(NCCNC(Cc2ccccc2)c2ccccc2)c2ccccc2)cc1` (stereo not given): the growth with NCI-H23 lung was 25%; in the experiment with NCI-H226 lung it was 38%; in the experiment on NCI-H322M lung, 66.2%; in the experiment with HOP-62 NSCLC it was 61.1%; in the experiment on NCI-H460 lung, -13.9% (active); in the experiment with HOP-92 NSCLC, -9.41% (active). The growth with NCI-H522 lung was -40.5% (active); with A549/ATCC NSCLC it was 36.8%; with 786-0 renal it was 35.9%; in the experiment on COLO 205 colon, -59.5% (active); with DU-145 prostate, 15.7%; in the experiment with K-562 leukemia it was -25.7% (active). Further, the growth with MALME-3M melanoma is -22.5% (active); in the experiment on MDA-MB-231 breast, 7.83% (active); in the experiment with RXF 393 renal, -8.13% (active); in the experiment with SF-268 CNS, 43.1%; in the experiment on SF-295 CNS, 2.14% (active); in the experiment with SF-539 CNS, 32.3%. Moreover, the growth in the experiment with UACC-257 melanoma was 48.5%; in the experiment on M14 melanoma it was 2.08% (active).

In the case of `NS(=O)(=O)c1ccc(N2N=C(c3ccc(-c4ccccc4)cc3)CC2c2ccc(Cl)cc2)cc1` (stereo not given), the growth in the experiment on NCI-H23 lung was 85.9%; in the experiment on NCI-H226 lung, 81%; with NCI-H322M lung, 87.6%; with HOP-62 NSCLC, 90.8%; in the experiment with NCI-H460 lung it was 70.1%; in the experiment with HOP-92 NSCLC, 78.4%. The growth in the experiment on NCI-H522 lung is 75.1%; in the experiment on A549/ATCC NSCLC it was 64.1%; in the experiment on 786-0 renal, 95.9%; with COLO 205 colon, 103%; in the experiment on DU-145 prostate, 96.6%; in the experiment on K-562 leukemia, 71.2%. Besides, the growth in the experiment on MALME-3M melanoma was 106%; in the experiment on MDA-MB-231 breast it was 86.9%; with RXF 393 renal, 73.4%; in the experiment with SF-268 CNS, 83.5%; in the experiment on SF-295 CNS, 88.4%; in the experiment on SF-539 CNS, 93.9%. The growth in the experiment with UACC-257 melanoma is 92.4%.

Turning to `Cc1ccc(-n2c(-c3cc4c([nH]c5ccccc54)c(-c4cccc(O)c4)n3)n[nH]c2=S)cc1`, the growth with NCI-H23 lung was 22.9%; in the experiment with NCI-H226 lung, -27.1% (active); in the experiment with NCI-H322M lung it was -2.32% (active); with HOP-62 NSCLC it was -24% (active); with NCI-H460 lung it was 4.05% (active); with HOP-92 NSCLC, 34.3%. For the same molecule, the growth in the experiment with NCI-H522 lung was -39.9% (active); in the experiment on A549/ATCC NSCLC it was 2.93% (active); in the experiment with 786-0 renal, 10.8%; with COLO 205 colon, 17.8%; in the experiment on DU-145 prostate, -16.6% (active); with K-562 leukemia, 9.64% (active). Besides, the growth in the experiment with MALME-3M melanoma is 41.3%; in the experiment on MDA-MB-231 breast, -1.15% (active); in the experiment on RXF 393 renal it was -50.5% (active); in the experiment with SF-268 CNS, 9.02% (active); in the experiment with SF-295 CNS, -17.2% (active); in the experiment with SF-539 CNS it was -27.3% (active). In the experiment with UACC-257 melanoma, the growth was 2.43% (active).

Regarding `C[C@]12CC[C@H]3[C@@H](CC=C4C[C@@H](O)CC[C@@]43C)[C@@H]1CC[C@@H]2C(=O)C/C=N/O`, the growth with NCI-H23 lung was 86.6%; in the experiment with NCI-H226 lung, 107%; with NCI-H322M lung, 88.5%; with HOP-62 NSCLC, 76.8%; with NCI-H460 lung, 97.9%; in the experiment with HOP-92 NSCLC it was 54.9%. In addition, the growth is 79.4% with NCI-H522 lung; 89.5% in the experiment with A549/ATCC NSCLC; 90.8% in the experiment on 786-0 renal; 101% in the experiment on COLO 205 colon; 99.5% with DU-145 prostate; 78.1% with K-562 leukemia. Moreover, the growth was 84% in the experiment with MALME-3M melanoma; 103% with MDA-MB-231 breast; 96.2% in the experiment with RXF 393 renal; 92.2% with SF-268 CNS; 97.2% in the experiment with SF-295 CNS; 91.6% with SF-539 CNS. The growth in the experiment with UACC-257 melanoma was 99.5%.

On to `Cc1cc(C)c2c(Nc3ncnc4c3sc3nc(C)cc(C)c34)n[nH]c2n1`, for which the growth is 98.6% in the experiment with NCI-H23 lung; 93.8% in the experiment with NCI-H226 lung; 111% with NCI-H322M lung; 95% with HOP-62 NSCLC; 104% in the experiment on NCI-H460 lung; 102% with HOP-92 NSCLC. Also, the growth with NCI-H522 lung was 96.9%; in the experiment with A549/ATCC NSCLC it was 102%; in the experiment with 786-0 renal, 106%; in the experiment on COLO 205 colon, 109%; in the experiment with DU-145 prostate it was 113%; in the experiment with K-562 leukemia it was 93.2%. In addition, the growth in the experiment on MALME-3M melanoma was 94.2%; in the experiment on MDA-MB-231 breast, 99.4%; with RXF 393 renal, 97.6%; in the experiment with SF-268 CNS, 103%; in the experiment on SF-295 CNS it was 91.3%; with SF-539 CNS, 100%. Besides, the growth is 100% in the experiment with UACC-257 melanoma and 99% in the experiment with M14 melanoma.

Values taken from PubChem BioAssay (NCI).
